About 2,100 (0.53%) of roughly 400,000 compounds were called active. Roughly 14% stayed inconclusive and do not appear here. The sample holds actives, similar compounds and a random draw of the others, so the mix is not that of the screen. The rule behind the calls is not given here.

Ataxin-2 (Homo sapiens), sequence (Q99700 whole entry): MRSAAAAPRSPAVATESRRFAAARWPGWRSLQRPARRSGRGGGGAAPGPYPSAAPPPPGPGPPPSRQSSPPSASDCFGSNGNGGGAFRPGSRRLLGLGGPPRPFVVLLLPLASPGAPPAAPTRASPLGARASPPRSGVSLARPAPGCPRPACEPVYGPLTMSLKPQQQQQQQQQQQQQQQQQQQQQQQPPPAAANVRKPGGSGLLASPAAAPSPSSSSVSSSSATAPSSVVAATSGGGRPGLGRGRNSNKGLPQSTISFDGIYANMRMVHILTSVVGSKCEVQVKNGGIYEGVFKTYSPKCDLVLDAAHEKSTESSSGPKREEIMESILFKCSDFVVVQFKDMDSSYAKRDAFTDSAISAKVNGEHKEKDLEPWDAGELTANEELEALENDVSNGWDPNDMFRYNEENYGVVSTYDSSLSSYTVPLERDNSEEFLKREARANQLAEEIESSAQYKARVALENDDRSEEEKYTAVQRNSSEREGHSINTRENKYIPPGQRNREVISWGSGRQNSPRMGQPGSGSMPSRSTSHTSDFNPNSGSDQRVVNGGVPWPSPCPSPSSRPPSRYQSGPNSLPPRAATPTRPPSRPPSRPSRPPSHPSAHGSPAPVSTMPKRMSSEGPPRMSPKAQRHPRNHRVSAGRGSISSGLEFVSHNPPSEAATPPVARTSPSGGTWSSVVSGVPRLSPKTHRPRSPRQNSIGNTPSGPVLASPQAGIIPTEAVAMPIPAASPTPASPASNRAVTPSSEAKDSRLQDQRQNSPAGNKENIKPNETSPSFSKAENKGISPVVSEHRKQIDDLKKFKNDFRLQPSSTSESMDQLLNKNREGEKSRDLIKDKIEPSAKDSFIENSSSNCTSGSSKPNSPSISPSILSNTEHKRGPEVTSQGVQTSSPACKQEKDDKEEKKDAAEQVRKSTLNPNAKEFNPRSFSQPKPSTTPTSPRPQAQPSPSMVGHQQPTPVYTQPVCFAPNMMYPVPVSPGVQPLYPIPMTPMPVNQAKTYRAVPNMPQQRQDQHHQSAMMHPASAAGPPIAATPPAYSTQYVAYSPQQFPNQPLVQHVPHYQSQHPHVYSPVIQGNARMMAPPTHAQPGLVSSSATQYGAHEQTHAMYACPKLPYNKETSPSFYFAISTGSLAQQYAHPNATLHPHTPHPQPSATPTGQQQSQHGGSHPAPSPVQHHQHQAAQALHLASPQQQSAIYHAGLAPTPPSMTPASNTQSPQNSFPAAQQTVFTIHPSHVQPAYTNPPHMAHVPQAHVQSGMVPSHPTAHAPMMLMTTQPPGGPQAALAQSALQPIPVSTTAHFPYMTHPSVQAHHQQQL

The assay concerns the target Ataxin-2 (Homo sapiens) (UniProt Q99700). Put plainly: qHTS for Inhibitors of ATXN expression. Format: functional.
Take `CN(C)c1nc(-c2ccccc2)c2cc(Cl)ccc2n1`: the Potency entry was “inactive”.
As for `COc1ccc(Cl)cc1NC(=O)Cn1c(=O)n(CCCC(=O)NCCc2ccc(OC)c(OC)c2)c(=O)c2ccccc21`, the Potency is 39.8 µM (active).
As for `FC(F)(F)c1ccccc1C1=CC(c2ccccc2)n2ncnc2N1` (centres undefined), the entry is “inactive”; as for `CCOCCCN=C(S)N1CCCN(c2nc3cc(C)cc(C)c3cc2C#N)CC1`, “inactive”.
As for `COC(=O)Cc1c(C)c2cc3c(c(C)c2oc1=O)OCN(CCc1ccc(F)cc1)C3`, the entry is “inactive”; as for `CCC(CC)COC(=O)C1=C(C)NC(=O)NC1c1ccc([N+](=O)[O-])cc1` (centres undefined), “inactive”; as for `CC(=O)N1c2c(cc(Br)cc2S(=O)(=O)NCc2ccc(C)cc2)CC1C` (centres undefined), “inactive”.
As for `O=S(=O)(c1ccc2ccccc2c1)N1CCc2ccccc21`, the entry is “inactive”; as for `Nc1c(C(=O)NCc2ccco2)c2nc3ccccc3nc2n1CCc1ccc(F)cc1`, “inactive”; as for `CN1C(=O)c2ccc(N3CCCC3)cc2C1=O`, “inactive”.
For the compound `CCOc1ccc2nc3cc(N=Nc4ccc(N)nc4N)ccc3c(N)c2c1`, the Potency was 10.6 µM (active).
Consider `O=C(Cc1ccc(Cl)cc1)Nc1ccc(-c2nnc(-c3ccco3)o2)cc1`, for which the Potency is 39.8 µM (active).
Turning to `Cc1ccc(CCC(=O)Nc2ccccc2C(=O)O)o1`, the Potency result was “inactive”.
As for `O=C(N/N=C/c1ccc2nccnc2c1)c1ccc(Br)cc1`, the entry is “inactive”.
As for `O=C(N[C@@H](Cc1ccccc1)C(=O)OCc1ccccc1)c1ccco1`, the entry is “inactive”.
As for `CC1CSc2n1c(-c1ccccc1)c[n+]2-c1cccc(C(F)(F)F)c1` (centres undefined), the entry is “inactive”.
With `CC[n+]1c(C=C2C=CN(C)C=C2)ccc2cc(C)ccc21`, the Potency was 10 µM (active).
As for `Cc1ccc(NC(=O)CSC(C)C(=O)OCc2cc(=O)oc3cc(O)ccc23)cc1` (centres undefined), the entry is “inactive”; as for `COC(=O)c1c(NC(=O)c2ccc(S(=O)(=O)N3CCCC(C)C3)cc2)sc2c1CCN(C(C)C)C2` (centres undefined), “inactive”; as for `COc1cc(NS(=O)(=O)c2ccc(N/C=C\C(=O)c3ccc(F)cc3)cc2)nc(OC)n1`, “inactive”.
For `O=c1oc2ccc3ccccc3c2cc1-c1nc2ccccc2o1`, the Potency result was “inactive”.
Regarding `COc1ccc(-c2c(C#N)c(N)nc3sc(C(=O)c4ccccc4)c(N)c23)cc1`, the Potency result was “inactive”.
As for `CC1CCCc2sc3ncn(N)c(=N)c3c21` (centres undefined), the entry is “inactive”; as for `Cc1ccc(NN2C(=O)C=C(c3ccc(Cl)cc3)C2=O)cc1`, 28.2 µM (active).
As for `CC(=O)Nc1ccc(/C(C)=N/Nc2nc(N3CCOCC3)nc(N3CCOCC3)n2)cc1`, the entry is “inactive”; as for `CCCCNc1nc2cccnc2s1`, “inactive”; as for `O=C(Cc1cc(O)nc(O)n1)NCCN1CCOCC1`, “inactive”.
As for `Cc1ccc(Cn2ncn(-c3ccccc3)c2=O)cc1`, the entry is “inactive”; as for `Oc1ccc(NCc2ccc(OCc3ccccc3Cl)cc2)cc1`, 22.4 µM (active); as for `COc1cc(/C=C\C(=O)Nc2cc(=O)n(C)c(=O)n2C)cc(OC)c1OC`, “inactive”.
Regarding `COc1cc(/C=N/NC(=O)Nc2cccc3nsnc23)cc(OC)c1OC`, the Potency result was “inactive”.
As for `Cc1ccc(Cn2c(C(=O)O)c(CNCc3ccc(C)o3)c3ccc(C)cc32)cc1`, the figure is 35.5 µM (active); as for `Cc1ccc(-c2nn(-c3ccccc3)cc2/C=C(\C#N)c2cccc(C#N)c2)o1`, “inactive”.
As for `CN1/C(=C/C(=O)c2nc(S(C)(=O)=O)ncc2Cl)C(C)(C)c2ccccc21`, the figure is 31.6 µM (active); as for `COc1ccccc1-c1c(C#N)c(N)nc2c1CCC2`, “inactive”; as for `Cc1cc(N2CCN(c3ccc(C(F)(F)F)cc3[N+](=O)[O-])CC2)c2ccccc2n1`, “inactive”.
As for `COc1ccc(/C=C/C(=O)Nc2cccnc2)cc1OC`, the entry is “inactive”; as for `NC(CCc1ccccc1)c1csc(NC(=O)Nc2cccc(C(F)(F)F)c2)n1` (centres undefined), 39.8 µM (active).
For `Cc1cccc2cc(C#N)c(NCCNS(=O)(=O)c3ccccc3)nc12`, the Potency result was “inactive”.
As for `CCn1c(=N)c(S(=O)(=O)c2ccccc2)cc2c(=O)n3ccccc3nc21`, the entry is “inactive”; as for `Cc1ccc(-c2cc(-c3ccco3)c(C#N)c(O)n2)cc1`, “inactive”; as for `O=C(Cn1ncc(Cl)c(Cl)c1=O)c1ccc2c(c1)OCCO2`, 42.3 µM (active).
As for `CCc1cc2c(CN3CCN(CCO)CC3)cc(=O)oc2cc1O`, the entry is “inactive”.
As for `O[C@H]1C[C@H](c2ccc(Cl)cc2)N(Cc2cccs2)C[C@@H]1n1cc(-c2ccc(F)cc2)nn1`, the figure is 25.1 µM (active).
Consider `COc1cc2c(cc1NC(=O)C(Cl)Cl)-c1ccc(NC(=O)C(Cl)Cl)cc1C2`, for which the Potency was 16.8 µM (active).
As for `CCn1nc([N+](=O)[O-])c(C(C#N)c2nc3cc(C(F)(F)F)ccc3s2)c(Cl)c1=O` (centres undefined), the Potency was 28.2 µM (active).
As for `CCCCc1c(-c2ccccc2OC)ncn1Cc1ccc(-c2ccccc2)cc1`, the figure is 22.4 µM (active).
For the compound `O=C(N/N=C/c1cccnc1)c1ccccc1OCc1ccc(Br)cc1`, the Potency result was “inactive”.
As for `O=[N+]([O-])c1cccc(C2CC(c3ccccc3)=NN2c2ccccc2)c1` (centres undefined), the entry is “inactive”; as for `CCOC(=O)c1ccc(N2C(=O)c3[nH]nc(-c4ccccc4)c3C2c2ccc(CC)cc2)cc1` (centres undefined), 39.8 µM (active); as for `O=C(CCCCCn1c(=S)[nH]c2ccc(N3CCOCC3)cc2c1=O)NCc1ccccc1`, “inactive”.
As for `Cc1cc(C)cc(OCC(O)CN2CCC(CN3C(=O)c4cccc5cccc(c45)C3=O)CC2)c1` (centres undefined), the figure is 28.2 µM (active); as for `NS(=O)(=O)c1ccc(NC(=O)COC(=O)COc2cccc(C(F)(F)F)c2)cc1`, “inactive”.
As for `CN(C)Cc1c(O)ccc2cc(-c3nc4ccccc4n3C)c(=O)oc12`, the entry is “inactive”.
Take `CC1CCCCN1CCCNC(=O)c1[nH]c2ccccc2c1Sc1ccc(Cl)cc1` (centres undefined): the Potency is 39.8 µM (active).
As for `CCOC(=O)c1c(O)cc(C)nc1O`, the entry is “inactive”; as for `Cc1ccc(Cl)cc1NC(=O)c1ccccn1`, “inactive”; as for `COc1ccc(/C=C(\C)C(=O)c2c(C)cc(C)nc2O)cc1`, “inactive”.
As for `CCCOc1ccccc1NC(=O)/C=C/C(N)=O`, the figure is 35.5 µM (active).

Source of the values: ChEMBL document CHEMBL1201862, “PubChem BioAssay data set” (2004).
